Screening results from PubChem BioAssay.
Pol kappa inh = inhibitors of human DNA polymerase kappa; Q9UBT6; purified Pol kappa, fluorescent DNA synthesis assay, 10 min; Potency, µM (series often up to 107 µM), for the others: at the highest dose activity, negative = inhibition, hits mostly inhibitors; 0.53% of 400,000 active; AID 588579; also: % is scaled to controls: 0 for no effect and ±100 for the full control effect
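Pol kappa 10 nM + cpd, 15 min RT; start w/ substrate 50 nM final; fluorescence kinetic read, 0 and 10 min. Neg ctrl: buffer, no enzyme.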
POLB inh = blocks human DNA polymerase beta activity; P06746; Potency, µM (series often up to 114 µM), inactives show top-dose activity change, negative = inhibition, usual class: inhibitors; Pol beta primer extension/strand displacement, fluorescence kinetic; 1.3% of 340,000 active; also: % is scaled to controls: 0 for no effect and ±100 for the full control effect
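Pol beta (10 nM) was preincubated with compound for 15 min at room temperature. The reaction was then started with 50 nM substrate and read immediately and after a further 10 min at room temperature.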
TDP1 inh = inhibitors of human tyrosyl-DNA phosphodiesterase TDP1 | Q9NUW8 | recombinant TDP1, AlphaScreen DNA substrate cleavage | Potency, µM (top dose mostly 130 µM), inactives show at the top dose activity change, negative = inhibition, usual class: inhibitors | 0.28% of 350,000 active | AID 485290; also: % is scaled to controls: 0 for no effect and ±100 for the full control effect; nearly all actives have a fitted effect of over 40% in size
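Compounds were preincubated with Tdp1 (1 nM final) for 15 min at room temperature before substrate (15 nM final) started a 5 min reaction; beads (10 ug/ml final) were then added for 10 min before AlphaScreen detection.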
FEN1 inhibitor = human FEN1 inhibition. P39748. Recombinant FEN1 flap cleavage, fluorescence, 15 min. Potency, µM (highest dose often 114 µM), without a hit: at the highest dose activity change, negative = inhibition, hits mostly inhibitors. 0.35% of 390,000 active. AID 588795; also: % is scaled to controls: 0 for no effect and ±100 for the full control effect; nearly all actives have a fitted effect of over 65% in size
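In this screen, 50 nM flap DNA substrate was added to 10 nM FEN1 pretreated with compound for 15 min at room temperature; cleavage was followed with reads at 0 and 15 min, and Hill fitting gave concentration–response parameters.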
Pol iota inh = DNA polymerase iota (human) inhibition; Q9UNA4; Pol iota fluorescent replication assay, 10 min; Potency, µM (doses to about 115 µM), for inactives: top-dose activity, negative = inhibition, actives largely listed as inhibitors; 1% of 390,000 active
Target sequence (Q9UNA4 whole entry, looked up): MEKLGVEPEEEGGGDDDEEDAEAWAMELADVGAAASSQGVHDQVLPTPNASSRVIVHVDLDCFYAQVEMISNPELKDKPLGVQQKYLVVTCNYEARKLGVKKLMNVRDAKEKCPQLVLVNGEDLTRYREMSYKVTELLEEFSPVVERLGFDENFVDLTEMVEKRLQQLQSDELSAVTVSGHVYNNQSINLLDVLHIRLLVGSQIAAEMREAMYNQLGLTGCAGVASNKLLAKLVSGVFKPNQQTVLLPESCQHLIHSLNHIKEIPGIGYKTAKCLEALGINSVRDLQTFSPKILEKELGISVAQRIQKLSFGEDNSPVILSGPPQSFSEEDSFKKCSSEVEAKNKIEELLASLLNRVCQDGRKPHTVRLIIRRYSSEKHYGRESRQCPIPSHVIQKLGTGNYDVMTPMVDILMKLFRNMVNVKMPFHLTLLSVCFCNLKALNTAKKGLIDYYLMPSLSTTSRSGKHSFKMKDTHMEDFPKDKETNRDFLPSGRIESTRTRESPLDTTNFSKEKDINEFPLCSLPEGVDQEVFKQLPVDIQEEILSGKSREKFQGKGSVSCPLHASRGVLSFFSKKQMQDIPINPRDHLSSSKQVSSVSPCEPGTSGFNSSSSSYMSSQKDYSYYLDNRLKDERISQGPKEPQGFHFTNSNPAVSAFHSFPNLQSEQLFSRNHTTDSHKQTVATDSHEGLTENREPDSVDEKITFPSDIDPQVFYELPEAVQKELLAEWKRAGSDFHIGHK
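Pol iota at 10 nM preincubated 15 min with compounds at room temperature; reaction started with fluorescent substrate, 50 nM final. Fluorescence read kinetically at 0 and 10 min; buffer-only wells as negative control.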
POLH inh = DNA polymerase eta (human) inhibition | 1.2% of 390,000 active | Potency, µM (doses to about 114 µM), without a hit: at the highest dose activity change, negative = inhibition, usual class: inhibitors | AID 588591 | recombinant Pol eta, fluorescent DNA replication assay | Q9Y253; also: % is scaled to controls: 0 for no effect and ±100 for the full control effect
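Fluorescent replication assay: 50 nM final substrate added after a 15 min room-temperature compound preincubation with 10 nM enzyme. Signal taken at 0 min and again at 10 min.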
* hit, by the source's call; ? = inconclusive; . = no result given; [ ] = remark or other dose. The list is not random: actives were taken first. Their share in the collection is about 2.4%. Calls follow the shape of the dose curve; as a rule, active = well fitted curve in the direction sought with a large enough effect; inconclusive = small, poorly fitted or top-dose-only effect, or another doubt; inactive = no such curve, though single readings can be large; an effect the other way counts as inactive or inconclusive. Potency is read from the fitted curve at half-maximal effect.

SMILES	Pol kappa inh	POLB inh	TDP1 inh	FEN1 inhibitor	Pol iota inh	POLH inh
O=C(CSc1nnc2ccc3ccccc3n12)Nc1ccccc1Cl	5%	2%	1%	2%	13%	-13%
O=C(CSCCSCC(=O)c1ccco1)c1ccco1	.	28µM*	?	.	.	.
Cc1ccc(C2CC(=O)Oc3ccc(O)cc32)cc1 (configuration not stated)	-16%	.	-1%[234 µM]	.	.	.
OC(Cc1ccc2ccccc2n1)c1c(Cl)cccc1Cl (configuration not stated)	7%	.	.	12%	18%	.
COc1cc(OC)c2c(-c3ccccc3)cc(=O)oc2c1C(CC(=O)N1CCN(c2ccccc2)CC1)c1ccc2c(c1)OCO2 (configuration not stated)	.	50µM*	?	.	.	.
CCOC(=O)CSc1nnc(CNc2cccc(Cl)c2)n1C	-3%	-5%	1%	6%	4%	-12%
Cc1ccc(-c2cc(C(=O)N/N=C/c3ccccc3O)n[nH]2)o1	-1%	-28%	3%	8%	23%	-15%
Cc1ccc(C)c(NC(=O)Cn2nnc(C(=O)NCc3cccs3)c2N)c1	-27%	?	0%	-7%	?	-20%
OCCn1c(CSc2nnc(-c3ccco3)n2-c2ccccc2)nc2ccc(Cl)cc21	2%	20µM*	6%	-15%	?	?
N[C@@H](Cc1cc(-c2ccc(Cl)cc2Cl)cc(CP(=O)(O)O)c1O)C(=O)O	1.8µM*	.	4%[56.1 µM]	.	.	.
CCN(CC)S(=O)(=O)c1ccc(OC)c(NC(=O)/C=C/c2ccco2)c1	-9%	-21%	.	-18%	?	79µM*
O=C(CCCN1C(=O)/C(=C/c2ccccc2)SC1=S)Nc1ccccc1O	-4%	1%	4%	3%	-6%	3%
COc1cc2oc(=O)cc(-c3ccc(-c4ccc(NC(C)=O)cc4)cc3)c2c(OC)c1OC	-5%[60.1 µM]	.	1%	.	.	.
Nc1[nH]nc2nc3ccccc3cc12	-6%	6%	5%	-10%	27%	-17%
FC(F)(F)c1ccccc1-c1cncnc1NCc1ccccc1	2%[60.1 µM]	.	.	.	.	.
COc1ccc2oc(=Nc3ccc(C(=O)O)cc3)c(C(=O)NCc3ccco3)cc2c1	-2%	28%	0%	15%	-8%	-31%
CC1=NOC(=O)/C1=C\c1ccc(-c2cc(Cl)ccc2Cl)o1	-18%	-2%	.	2%	-11%	-21%
CCOc1ccc(CNC(=O)c2ccc3c(c2)c(C)c(C)n3Cc2ccccc2)cc1OC	3%	-8%	11%	1%	25%	1%
Cc1cc(C)cc(NC(=O)CSCc2nc3c(nnn3Cc3ccc(F)cc3)c(=O)[nH]2)c1	-39%	.	.	?	45µM*	?
CCn1c(=O)cc(OCC(=O)NCc2ccco2)c2ccccc21	-15%	45µM*	?	10%	?	?
CCN(CC)C(=O)CC(c1cc(OC)c(OC)c(OC)c1)c1c(OC)cc(OC)c2ccc(=O)oc12 (configuration not stated)	-10%	5%	0%	-11%	-24%	-2%
O=C(Nc1ccncc1)c1ccc(Cl)c(S(=O)(=O)N2CCc3ccccc32)c1	-4%	.	-4%	-6%	9%	-2%
COc1ccc(Cl)cc1NC(=O)CN(c1cc(C)cc(C)c1)S(=O)(=O)c1c(C)n[nH]c1C	?	-9%	0%	?	79µM*	?
O=C1CCC[C@@H]2CC(N(Cc3cc4ccccc4s3)c3ccccc3)C[C@@H]3CCN1[C@H]23 (some centres not stated)	0%	.	.	-16%	15%	.
CC1(C)C(/C=C/C=C/C=C/C=C2\N(CCCCS(=O)(=O)O)c3ccc4ccccc4c3C2(C)C)=[N+](CCCCS(=O)(=O)[O-])c2ccc3ccccc3c21	22µM*	.	.	20µM*	13µM*	7.1µM*
Nc1ncnc2oc(-c3ccoc3)c(-c3ccco3)c12	20µM*	.	?	18µM*	11µM*	.
O=C(COC(=O)c1cc(=O)[nH]c2ccccc12)NCc1cccs1	-2%	5%	0%	14%	-14%	-16%
CCn1c(=O)c(C(=O)NCCCc2ccccc2)c(O)c2ccccc21	-6%	10%	56µM*	-11%	22%	-10%
